Measured values taken from the supplement of paper PMC8728848.
The entries come from a sample that favours the strongest signals as a whole.

Experiments:
Experiment in all cases: glycan array binding signal (z-score within array); higher = stronger binding
Details in all cases: glycan notation: IUPAC condensed, linker removed
[1] = target: Fuc(a1-2)Gal(b1-3)GlcNAc(b1-2)Man(a1-3)[Fuc(a1-2)Gal(b1-3)GlcNAc(b1-2)Man(a1-6)]Man(b1-4)GlcNAc(b1-4)GlcNAc
Outline: (§1)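 Glycan array data came from 3228 arrays in the Consortium for Functional Glycomics database, and only arrays with an available protein sequence were kept. Glycan names were put into IUPAC-condensed notation, and columns mapping to the same glycan were averaged. The binding signal is a within-array Z-score, averaged across arrays of one protein sequence run at different concentrations or buffers and across linkers. A negative Z-score can be read as non-binding.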

[2] = target: Fuc(a1-2)Gal(b1-3)GlcNAc(b1-3)Gal(b1-4)Glc
Outline: as §1

[3] = target: Fuc(a1-2)Gal(b1-4)GlcNAc(b1-2)Man(a1-3)[Fuc(a1-2)Gal(b1-4)GlcNAc(b1-2)Man(a1-6)]Man(b1-4)GlcNAc(b1-4)[Fuc(a1-6)]GlcNAc
Outline: as §1

[4] = target: Fuc(a1-2)Gal(b1-4)GlcNAc(b1-3)[Fuc(a1-2)Gal(b1-4)GlcNAc(b1-6)]GalNAc
Outline: as §1

[5] = target: Fuc(a1-2)[Gal(a1-3)]Gal(b1-4)GlcNAc
Outline: as §1

[6] = target: Fuc(a1-2)[Gal(a1-3)]Gal(b1-4)GlcNAc(b1-6)GalNAc
Outline: as §1

[7] = target: Fuc(a1-2)[GalNAc(a1-3)]Gal(b1-3)GlcNAc(b1-3)GalNAc
Outline: as §1

[8] = target: Fuc(a1-2)[GalNAc(a1-3)]Gal(b1-4)GlcNAc(b1-3)GalNAc
Outline: as §1

[9] = target: Fuc(a1-3)[Gal(b1-4)]GlcNAc(b1-3)Gal(b1-4)[Fuc(a1-3)]GlcNAc(b1-3)Gal(b1-4)[Fuc(a1-3)]GlcNAc
Outline: as §1

[10] = target: Fuc(a1-3)[Gal(b1-4)]GlcNAc(b1-6)GalNAc
Outline: as §1

[11] = target: Fuc(a1-3)[Gal(b1-4)]GlcNAc(b1-6)[Gal(b1-3)GlcNAc(b1-3)]Gal(b1-4)Glc
Outline: as §1

[12] = target: Fuc(a1-4)GlcNAc
Outline: as §1

[13] = target: Gal(a1-3)Gal(b1-3)GlcNAc(b1-2)Man
Outline: as §1

[14] = target: Gal(a1-3)Gal(b1-4)GlcNAc(b1-6)GalNAc
Outline: as §1

[15] = target: Gal(b1-3)GalNAc(b1-4)Gal(b1-4)Glc
Outline: as §1

[16] = target: Gal(b1-3)GlcNAc(b1-3)Gal(b1-4)GlcNAc
Outline: as §1

[17] = target: Gal(b1-3)GlcNAc(b1-3)Gal(b1-4)GlcNAc(b1-6)[Gal(b1-3)GlcNAc(b1-3)]Gal(b1-4)Glc
Outline: as §1

[18] = target: Gal(b1-3)GlcNAc(b1-6)[Gal(b1-3)]GalNAc
Outline: as §1

[19] = target: Gal(b1-3)[Fuc(a1-4)]GlcNAc(b1-2)Man(a1-3)[Gal(b1-3)[Fuc(a1-4)]GlcNAc(b1-2)Man(a1-6)]Man(b1-4)GlcNAc(b1-4)[Fuc(a1-6)]GlcNAc
Outline: as §1

[20] = target: Gal(b1-3)[Fuc(a1-4)]GlcNAc(b1-3)Gal(b1-4)[Fuc(a1-3)]GlcNAc
Outline: as §1

[21] = target: Gal(b1-3)[Fuc(a1-4)]GlcNAc(b1-6)GalNAc
Outline: as §1

[22] = target: Gal(b1-4)GlcNAc(b1-2)Man(a1-3)[Gal(b1-4)GlcNAc(b1-2)Man(a1-6)]Man(b1-4)GlcNAc(b1-4)[Fuc(a1-6)]GlcNAc
Outline: as §1

[23] = target: Gal(b1-4)GlcNAc(b1-2)[Gal(b1-4)GlcNAc(b1-4)]Man(a1-3)[GlcNAc(b1-4)][Gal(b1-4)GlcNAc(b1-2)[Gal(b1-4)GlcNAc(b1-6)]Man(a1-6)]Man(b1-4)GlcNAc(b1-4)GlcNAc
Outline: as §1

[24] = target: Gal(b1-4)GlcNAc(b1-3)Gal(b1-4)GlcNAc(b1-3)Gal(b1-4)GlcNAc(b1-2)Man(a1-3)[Gal(b1-4)GlcNAc(b1-3)Gal(b1-4)GlcNAc(b1-3)Gal(b1-4)GlcNAc(b1-2)Man(a1-6)]Man(b1-4)GlcNAc(b1-4)[Fuc(a1-6)]GlcNAc
Outline: as §1

[25] = target: Gal(b1-4)GlcNAc(b1-3)Gal(b1-4)GlcNAc(b1-3)[Gal(b1-4)GlcNAc(b1-3)Gal(b1-4)GlcNAc(b1-6)]GalNAc
Outline: as §1

[26] = target: Gal(b1-4)GlcNAc(b1-3)Gal(b1-4)GlcNAc(b1-6)[Gal(b1-3)]GalNAc
Outline: as §1

[27] = target: Gal3S(b1-3)GalNAc
Outline: as §1

[28] = target: Gal3S6S(b1-4)GlcNAc6S
Outline: as §1

[29] = target: Gal6S(b1-3)GlcNAc
Outline: as §1

[30] = target: Gal6S(b1-4)Glc
Outline: as §1

[31] = target: GalNAc(b1-3)Gal(a1-4)Gal(b1-4)GlcNAc(b1-3)Gal(b1-4)Glc
Outline: as §1

[32] = target: GalNAc(b1-4)GlcNAc
Outline: as §1

[33] = target: GalNAc4S6S(b1-4)GlcNAc
Outline: as §1

[34] = target: GlcNAc(a1-4)Gal(b1-4)GlcNAc(b1-3)Gal(b1-4)[Fuc(a1-3)]GlcNAc(b1-3)Gal(b1-4)[Fuc(a1-3)]GlcNAc
Outline: as §1

[35] = target: GlcNAc(b1-3)Gal(b1-4)GlcNAc(b1-6)[Gal(b1-3)]GalNAc
Outline: as §1

[36] = target: GlcNAc(b1-6)GalNAc
Outline: as §1

[37] = target: Kdn(a2-6)Gal(b1-4)GlcNAc
Outline: as §1

[38] = target: Man(a1-2)Man(a1-2)Man(a1-6)[Man(a1-3)]Man
Outline: as §1

[39] = target: Man(a1-3)[Man(a1-6)]Man(b1-4)GlcNAc(b1-4)[Fuc(a1-6)]GlcNAc
Outline: as §1

[40] = target: Neu5Ac(a2-3)Gal(b1-3)GalNAc(b1-4)[Neu5Ac(a2-3)]Gal(b1-4)Glc
Outline: as §1

[41] = target: Neu5Ac(a2-3)Gal(b1-3)]Neu5Ac(a2-3)Gal(b1-4)]GlcNAc
Outline: as §1

[42] = target: Neu5Ac(a2-3)Gal(b1-4)GlcNAc(b1-2)Man(a1-3)[Neu5Ac(a2-3)Gal(b1-4)GlcNAc(b1-2)Man(a1-6)]Man(b1-4)GlcNAc(b1-4)GlcNAc
Outline: as §1

[43] = target: Neu5Ac(a2-3)Gal(b1-4)GlcNAc(b1-3)Gal(b1-4)GlcNAc(b1-6)[Gal(b1-3)]GalNAc
Outline: as §1

[44] = target: Neu5Ac(a2-3)Gal(b1-4)GlcNAc(b1-3)Gal(b1-4)[Fuc(a1-3)]GlcNAc
Outline: as §1

[45] = target: Neu5Ac(a2-3)Gal(b1-4)GlcNAc(b1-6)[Gal(b1-3)]GalNAc
Outline: as §1

[46] = target: Neu5Ac(a2-3)Gal(b1-4)[Fuc(a1-3)]GlcNAc(b1-3)GalNAc
Outline: as §1

[47] = target: Neu5Ac(a2-3)GalNAc
Outline: as §1

[48] = target: Neu5Ac(a2-6)Gal(b1-4)GlcNAc(b1-2)Man(a1-6)[GlcNAc(b1-2)Man(a1-3)]Man(b1-4)GlcNAc(b1-4)GlcNAc
Outline: as §1

[49] = target: Neu5Ac(a2-6)Gal(b1-4)GlcNAc(b1-2)[Neu5Ac(a2-6)Gal(b1-4)GlcNAc(b1-4)]Man(a1-3)[GlcNAc(b1-4)][Neu5Ac(a2-6)Gal(b1-4)GlcNAc(b1-4)Man(a1-6)]Man(b1-4)GlcNAc(b1-4)GlcNAc
Outline: as §1

[50] = target: Neu5Ac(a2-6)Gal(b1-4)GlcNAc(b1-3)Gal(b1-4)GlcNAc(b1-6)[Gal(b1-3)]GalNAc
Outline: as §1

[51] = target: Neu5Ac(a2-6)Gal(b1-4)GlcNAc(b1-3)[Neu5Ac(a2-6)Gal(b1-4)GlcNAc(b1-6)]GalNAc
Outline: as §1

[52] = target: Neu5Ac(a2-6)Gal(b1-4)GlcNAc(b1-6)[Gal(b1-3)]GalNAc
Outline: as §1

[53] = target: Neu5Ac(a2-8)Neu5Ac(a2-3)Gal(b1-3)GalNAc(b1-4)[Neu5Ac(a2-3)]Gal(b1-4)Glc
Outline: as §1

B1: Aap arpt (Staphylococcus epidermidis) (protein)
chain: NNEAPQMSSTLQAEEGSNAEAPQSEPTKAEEGGNAEAAQSEPTKAEEGGNAEAPQSEPTKAEEGGNAEAAQSEPTKTEEGSNVKAAQSEPTKAEEGSNAEAPQSEPTKTEEGSNAKAAQSEPTKAEEGGNAEAAQSEPTKTEEGSNAEAPQSEPTKAEEGGYAEAPQSEPTKTEEGGNAEAPNVPTIKA
[1]
  glycan array binding signal (z-score): 1.6
[2]
  glycan array binding signal (z-score): 0.811
[3]
  glycan array binding signal (z-score): -0.547
[4]
  glycan array binding signal (z-score): -1.34
[5]
  glycan array binding signal (z-score): 0.036
[6]
  glycan array binding signal (z-score): -0.475
[7]
  glycan array binding signal (z-score): -0.103
[8]
  glycan array binding signal (z-score): -0.617
[9]
  glycan array binding signal (z-score): 0.278
[10]
  glycan array binding signal (z-score): 0.096
[11]
  glycan array binding signal (z-score): -0.249
[12]
  glycan array binding signal (z-score): 0.688
[13]
  glycan array binding signal (z-score): -0.261
[14]
  glycan array binding signal (z-score): 3.25
[15]
  glycan array binding signal (z-score): 0.305
[16]
  glycan array binding signal (z-score): -1.2
[17]
  glycan array binding signal (z-score): 0.709
[18]
  glycan array binding signal (z-score): 0.662
[19]
  glycan array binding signal (z-score): 2.23
[20]
  glycan array binding signal (z-score): -1.72
[21]
  glycan array binding signal (z-score): -0.35
[22]
  glycan array binding signal (z-score): 0.746
[23]
  glycan array binding signal (z-score): -1.6
[24]
  glycan array binding signal (z-score): 2.73
[25]
  glycan array binding signal (z-score): 2.68
[26]
  glycan array binding signal (z-score): 2.97
[27]
  glycan array binding signal (z-score): 0.361
[28]
  glycan array binding signal (z-score): 1.02
[29]
  glycan array binding signal (z-score): -1.93
[30]
  glycan array binding signal (z-score): -0.15
[31]
  glycan array binding signal (z-score): -0.809
[32]
  glycan array binding signal (z-score): -0.143
[33]
  glycan array binding signal (z-score): 1.06
[34]
  glycan array binding signal (z-score): 2.41
[35]
  glycan array binding signal (z-score): -0.695
[36]
  glycan array binding signal (z-score): 3.2
[37]
  glycan array binding signal (z-score): 2.33
[38]
  glycan array binding signal (z-score): -0.012
[39]
  glycan array binding signal (z-score): 1.13
[40]
  glycan array binding signal (z-score): -1.39
[41]
  glycan array binding signal (z-score): 2.21
[42]
  glycan array binding signal (z-score): 3
[43]
  glycan array binding signal (z-score): -0.491
[44]
  glycan array binding signal (z-score): -0.571
[45]
  glycan array binding signal (z-score): 0.944
[46]
  glycan array binding signal (z-score): 0.511
[47]
  glycan array binding signal (z-score): -0.745
[48]
  glycan array binding signal (z-score): 2.64
[49]
  glycan array binding signal (z-score): -0.548
[50]
  glycan array binding signal (z-score): 0.045
[51]
  glycan array binding signal (z-score): -1.09
[52]
  glycan array binding signal (z-score): 0.173
[53]
  glycan array binding signal (z-score): -1.08
